Data reported in PubChem BioAssay (NCI).
The panel holds about 83,000 compounds, 20% with a hit somewhere; the sample as a whole holds those more often.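 Cell lines were cultured in 96-well plates, exposed to a single compound concentration, and assessed for percent growth 48 hours later.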 A number with no mark means an inactive call. Activity calls are given as the source filed them. The calls were made as follows: active = growth percent below 10; inactive = the rest.

What was measured:
Test in all cases: NCI-60 one-dose screen, 48 h (100 = growth as untreated, 0 = no growth, -100 = all killed)
Conditions in all cases: 10 µM unless noted
DU-145 prostate = system: DU-145 prostate
K-562 leukemia = system: K-562 leukemia
MALME-3M melanoma = system: MALME-3M melanoma
MDA-MB-231 breast = system: MDA-MB-231 breast
RXF 393 renal = system: RXF 393 renal
SF-268 CNS = system: SF-268 CNS
SF-295 CNS = system: SF-295 CNS
SF-539 CNS = system: SF-539 CNS
UACC-257 melanoma = system: UACC-257 melanoma
M14 melanoma = system: M14 melanoma

Structure (SMILES) | growth (DU-145 prostate) | growth (K-562 leukemia) | growth (MALME-3M melanoma) | growth (MDA-MB-231 breast) | growth (RXF 393 renal) | growth (SF-268 CNS) | growth (SF-295 CNS) | growth (SF-539 CNS) | growth (UACC-257 melanoma) | growth (M14 melanoma)
COc1cc(/C=N/Nc2ccccc2F)cc(OC)c1OC | 106% | 48.5% | 99% | 81.5% | 123% | 83.2% | 98.1% | 99.3% | 116% | 96.5%
CN(C)Cc1ccc(C(=O)Nc2ccc3ncnc(Nc4ccc(Oc5cccc(F)c5)c(Cl)c4)c3c2)cc1 | 7.69% (active) | -39.3% (active) | -80.6% (active) | -73.9% (active) | -80.4% (active) | -31% (active) | -41.7% (active) | -90.1% (active) | -58.3% (active) | -69.3% (active)
O=C(Nc1nc(C(=O)N2CCN(C(c3ccccc3)c3ccccc3)CC2)cs1)c1ccc(NC2CCCCC2)c([N+](=O)[O-])c1 | 98.9% | 83.9% | 89.4% | 70.5% | 85% | 86.3% | 69.9% | 93.3% | 89.4% | 77.8%
Cc1[nH]c(C(=O)Nc2ccc(C(N)=O)cc2NC(C)C)c(Cl)c1Cl | 100% | 85.8% | 94.4% | 90.1% | 94.7% | 86.5% | 100% | 92.8% | 96.2% | 87.6%
CCCCCCCC/C=C\CCCCCCCCOc1ccc(CC(=O)NCC[N+](C)(C)C)cc1 | 75.6% | 55.1% | 70.2% | 67.4% | -21.8% (active) | 68.6% | 77.8% | 66.8% | 79.7% | 63.7%
COc1ccc(C2CC(c3ccc4c(c3)OCO4)=Nc3c(N)ncnc3N2)cc1 (stereo not given) | 141% | 99.6% | 106% | 90.1% | 84.3% | 93.3% | 168% | 110% | 107% | 105%
COc1ccc(C2=Nc3c/c(=C\c4c(O)[nH]c5cc(Cl)ccc45)ccc3=N2)cc1 | 76.8% | 48.8% | 72.6% | 69.2% | 38.1% | 89.7% | 57.9% | 64.8% | 74.5% | 50.5%
COc1cc2cc(Oc3ccc(NC(=O)Nc4ccccc4)cc3)c(C)nc2cc1OCCN1CCCCC1 | 89.6% | -45.6% (active) | -75% (active) | 85.7% | 53.5% | 83.5% | 100% | -80.4% (active) | 84% | -90.1% (active)
O=C(O)CCCc1cnc2c3sccc3nc(SCc3c(Cl)cccc3Cl)n12 | 59.3% | 20.7% | 59.2% | 69.6% | 54.6% | 50.3% | 27.2% | 41% | 53% | 33%
CCCCNC1=C(OCC)C(=O)c2ccccc2C1=O | 104% | 126% | 121% | 98.9% | 92.8% | 97.3% | 103% | 112% | 95.7% | 95.5%
NC(=S)N/N=C/c1cn(-c2ccccc2)nc1-c1cc2ccccc2oc1=O | 85.3% | 17.1% | 48.8% | 34.3% | 78% | 66.1% | 48.1% | 57.2% | 71.5% | 22.1%
CSCCC(NC(=O)c1ccccc1)C(=O)N/N=C1\S/C(=C/c2ccc(Cl)cc2)C(=O)N1C (stereo not given) | 75.1% | 41.6% | 83.3% | 75.6% | 75.5% | 74.1% | 75.2% | 93.5% | 89.8% | 86.6%
O=c1[nH]c(-c2ccc(Cl)cc2)cn1-c1ccc(-n2cc(-c3ccc(Cl)cc3)[nH]c2=O)cc1 | 108% | 113% | 97.9% | 94.7% | 113% | 109% | 101% | 104% | 101% | 99.2%
COc1ccc2c(c1)c(-c1nc(-c3cn(C)c4ncccc34)cs1)cn2CCO | 90.9% | 25.2% | 110% | 57% | 84.6% | 91.1% | 74.1% | 75% | 92.4% | 75.1%
CCCCn1sc(=O)n(Cc2ccc(CNC(=O)OCc3ccc4c(Br)cc(Br)c(O)c4n3)cc2)c1=O | 6.37% (active) | 12.8% | 61.1% | 38.6% | 15.9% | 33.9% | 13.7% | -14% (active) | 48.4% | 10.4%
CC/C=C1/C(=O)C=C[C@@H]1C/C=C\CCCC(=O)OC | 77.1% | 4.34% (active) | 56.3% | 28.7% | 103% | 79.7% | 88.7% | 108% | 73.1% | 50.5%
CC(C)[C@@]12C[C@@H](OC(=O)COC(=O)c3ccccc3)[C@@](C)(O1)[C@@H]1CC[C@@H](C)[C@H]1[C@@H]2OC(=O)/C=C/c1ccccc1 | 101% | 75.4% | 106% | 86.3% | -2.22% (active) | 63.4% | 94.5% | 95.4% | 95.3% | 104%
COc1ccc(C2C(C#N)=C(N)Oc3c2sc2c(Br)cccc32)cc1 (stereo not given) | 21.4% | 9.39% (active) | 37% | 40.5% | 4.42% (active) | 38.7% | 15.7% | -12.4% (active) | 65.5% | 6.9% (active)
O=C(Nc1ccc(F)cc1)Nc1ccccc1CNc1nc(Nc2ccc(OCCN3CCCC3)cc2)ncc1Cl | 47% | 2.99% (active) | -29.3% (active) | -30.9% (active) | -50% (active) | 56.5% | 82.3% | -74.7% (active) | 5.96% (active) | -39.2% (active)
C=CCCC(=O)N1C=CC(=O)[C@H](O)[C@@H]1/C=C/c1ccccc1 | 35.7% [100 µM] | 26.3% [100 µM] | 89.3% [100 µM] | 52.3% [100 µM] | 78.9% [100 µM] | 35.9% [100 µM] | 33.4% [100 µM] | 19.2% [100 µM] | 64.9% [100 µM] | -19.8% [100 µM] (active)
CC(C)c1ccc(NC(=O)Nc2ccc(NC(=O)c3ccccc3N)cc2)cc1 | 79.2% | 18.2% | 72.9% | 50.1% | -25.1% (active) | 51.8% | -27.3% (active) | 30.1% | 58.6% | 34%
CC(C)=CC(=O)N[C@@H]1CC2CCC3C(CC[C@@]4(C)C3CC[C@@H]4C(C)N(C)C)[C@@]2(C)C[C@@H]1O (stereo not given in full) | 74.1% | -17.1% (active) | 32.3% | 74.6% | 20.6% | 32.3% | 11.1% | -19.5% (active) | 31.2% | 47.3%
N#Cc1nc2c(S(=O)(=O)c3ccccc3)c(N)n(Cc3cccnc3)c2nc1C#N | 90.6% | 51.6% | 78.1% | 84.7% | 59.7% | 52.2% | 92.7% | 58.7% | 80.3% | 142%
OC(c1ccccc1)(c1ccccc1)c1ccccc1-c1ccccc1 | 96.2% | 96.5% | 120% | 84.4% | 103% | 90.6% | 109% | 112% | 101% | 99.4%
